The list is not random: actives were taken first. Their share in the collection is about 4.1%.
MRP1 act: H69AR viability gain despite doxorubicin, primary screen, MRP-1 activator project, H69AR cells, CellTiter-Glo. viability rescue. viability increase, % at 10 µM. 0.61% of 140,000 active. AID 799, 2007;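 active = viability gain under doxorubicin at or above a set limit, the compound median plus 3 SD, cut at about 4.7% in these data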;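 note: MRP-1 overexpressing cells given doxorubicin 25 µM after compound pretreatment; 18-22 h compound pretreatment then 72 h with doxorubicin before readout; 0% = doxorubicin-only wells and 100% = vehicle-treated cells without doxorubicin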
Pyk2 oligo antag: antagonists of Pyk2 self-association, primary screen, Q293 cells, FERM NanoBiT luminescence, HTS | 0.83% of 99,000 active | Protein-tyrosine kinase 2-beta (Homo sapiens), Q14289 | z-score (the deposit names both 25 µM and 10 µM) | active compounds read low;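 active = Z-score of -3 or lower, scaled per plate to the spread of control and sample wells; inactive = z-score above -3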;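 note: negative z-score means lost luminescence so less FERM oligomerization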
Cav32 inh: Cav3.2 calcium influx blockers – cell-based, Fluo-4 calcium fluorescence, FDSS, MLSMR library, primary screen | Voltage-dependent T-type calcium channel subunit alpha-1H (Homo sapiens), O95180 | Cav3.2-expressing cells; active compounds read low | B-score at 10 µM | 4% of 100,000 active | AID 449739, 2010;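 active = single-dose well whose peak fluorescence ratio is a statistical outlier from its plate by either plate-standardised score or position-corrected B-score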
CD11b adhes enh: enhancers of CD11b/CD18 adhesion to fibrinogen, primary screen, K562 cells, luminescence | Integrin beta-2 (Homo sapiens) + Integrin alpha-M (Homo sapiens), P05107+P11215 | ATPlite luminescence | activation, % at 10 µM | 0.07% of 93,000 active;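 active = 10 µM primary screen giving 50% or more activity, confirmed by 40% or more on retest at that dose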
CD11b adhes inh: inhibitors of CD11b/CD18 adhesion to fibrinogen, primary screen, K562 cells, luminescence; ATPlite luminescence; Mn2+ added to activate the integrin; inhibition, % at 10 µM; 0.54% of 93,000 active; Integrin beta-2 (Homo sapiens) + Integrin alpha-M (Homo sapiens), P05107+P11215;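 active = primary inhibition of 50% or more at 10 µM, then 40% or more on retest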
MRP reversal: reversal of MRP1-mediated doxorubicin resistance, primary screen, H69AR cells, doxorubicin co-treatment. H69AR cells + 2 uM doxorubicin, CellTiter-Glo, 72 h. differential viability (reversal), % at 10 µM. 0.04% of 85,000 active;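 active = viability drop by adding the cancer drug above about 55%, with treated viability meeting a 40% cutoff, limit read from the data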;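 note: viability without doxorubicin minus viability with 2 µM doxorubicin for each compound; larger differential means the compound sensitizes cells more to doxorubicin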
Numbers without * were called inactive; nt = no result given.

SMILES | MRP1 act | Pyk2 oligo antag | Cav32 inh | CD11b adhes enh | CD11b adhes inh | MRP reversal
O=C(CN1CCN(c2cccc(C(F)(F)F)c2)CC1)Nc1cccc(C(F)(F)F)c1 | -1.9 | 1.03 | -5.46* | -1.9 | 12.8 | 1.3
Cc1oc2ccc(O)c(CN3CCOCC3)c2c1C(=O)c1ccc(Cl)cc1 | -1.7 | -1.58 | -4.36* | 7.3 | 3.3 | nt
COc1cccc(NC(=O)c2nnn(CCc3ccccc3)c2N)c1 | -3.8 | nt | -2.59* | 2.4 | -1.7 | -34.8
CC(NC(=O)CCC(=O)NC(C)C1COc2ccccc2O1)C1COc2ccccc2O1 (stereo unspecified) | 2.7 | 1.2 | -8.82* | -6.8 | -18.6 | 27.7
CC(C)C[C@@H]1NC(=O)[C@H](C(C)C)NC(=O)c2cc([N+](=O)[O-])cc(I)c2OCC[C@@H](C(N)=O)NC1=O | -0.5 | nt | 0.19 | nt | nt | nt
CCNC(=O)NC(=O)CSc1cccc(C(F)(F)F)c1 | 0.8 | -0.59 | -1.32 | -3.3 | 0.1 | -10.9
Cc1ccc(S(=O)(=O)n2ccc(-c3cccc(OCc4c(F)cccc4Cl)c3)n2)cc1 | 0.8 | -0.55 | -0.809 | nt | nt | nt
Cc1ccc(C(=O)NCc2ccc3c(c2)OCO3)cc1S(=O)(=O)N1CCCCC1 | -0.1 | 0.14 | -7.43* | nt | nt | 11.3
CC(C)CC(C(=O)Nn1cnnc1)N1C(=O)c2ccccc2C1=O (stereo unspecified) | 0.8 | 1.08 | 0.844 | -5.4 | -5.8 | 9.8
CCOc1ccccc1C(=O)N1CCN(C(c2ccccc2)c2ccccc2)CC1 | -1.2 | 0.05 | -4.71* | 1.2 | -5.5 | nt
O=C(CCc1ccccc1)Nc1cc(C(F)(F)F)ccc1Cl | -0.6 | -1.09 | -1.11 | nt | nt | nt
O=C1[C@H](CC[C@H](O)c2ccc(F)cc2)[C@@H](c2ccc(O)cc2)N1c1ccc(F)cc1 | nt | nt | -4.13* | nt | nt | nt
O=C(Cn1nnc2ccccc21)OCC(=O)c1ccccc1 | -0.3 | -0.35 | -0.246 | nt | nt | 14.4
C[C@H](NC(=O)c1ccccc1Cl)C(=O)OC(C(=O)Nc1cc(C(F)(F)F)ccc1Cl)c1ccccc1 (stereo partly specified) | 1.1 | -1.87 | -8.43* | 6.5 | 15.1 | nt
COc1ccc(C(=O)CN2C(=O)c3ccccc3C2=O)c(OC)c1C | 0.2 | -0.59 | -5.23* | 1.8 | -29.3 | 6.1
CSc1ccccc1NC(=O)c1cc(CC(C)C)on1 | 0.0 | nt | -0.953 | -0.7 | -7.1 | 2.8
CCOC(=O)/C=C/C(=O)OCC(=O)Nc1ccc(Cl)cn1 | -0.7 | -0.25 | 3.37* | -1.8 | -22.7 | -5.7
O=C(Cc1ccccc1F)Nc1nc(-c2cccs2)cs1 | -0.5 | -1.31 | -9.64* | -4.4 | 33.8 | 11.4
Cc1sc2nc(SCc3ccccc3)n(Cc3ccco3)c(=O)c2c1C | -0.4 | -0.74 | -1.87 | 1.1 | 7.2 | 10.1
CCC1CCCCN1Cc1ccc(OC)c(OC)c1 (stereo unspecified) | -0.2 | 1.31 | 0.0906 | -1.4 | 7.6 | -7.8
Cc1cc(NC(=O)c2noc3c2CCCC3)nn1Cc1ccc(Cl)cc1 | 1.2 | -1.75 | -4.8* | 0.9 | 0.8 | 3.7
Cc1sc2ncnc(NCCc3ccc(S(N)(=O)=O)cc3)c2c1C | -0.6 | 1.01 | nt | -5.4 | 51.4* | nt
O=c1c2ccccc2nc(N/N=C/c2c(O)ccc3ccccc23)n1O | -0.2 | 0.23 | nt | -5.5 | 58.1* | nt
Cc1nc(CS(=O)(=O)c2ccc(Cl)cc2)cc(Sc2ccccc2Cl)n1 | -0.2 | -0.1 | -4.49* | 7.8 | -4.1 | nt
NC(=O)c1ccsc1NC(=O)c1ccc(S(=O)(=O)N2CCCc3ccccc32)cc1 | 1.1 | nt | nt | nt | nt | nt
SMILES | MRP1 act | Pyk2 oligo antag | Cav32 inh | CD11b adhes enh | CD11b adhes inh | MRP reversal
CC(=O)N(Cc1ccc(F)cc1)C1=C(NCc2ccccc2)C(=O)c2ccccc2C1=O | -5.8 | -2.73 | -5.11* | -1.2 | 16.1 | -2.7
Cc1nc2cc(-c3cccc(F)c3)nn2c(C)c1CCC(=O)NC(C)CCc1ccco1 (stereo unspecified) | -0.3 | nt | -5.48* | -3.3 | 2.6 | 6.7
CCC1(C)COC2(OC1)C(=O)Nc1ccccc12 (stereo unspecified) | -0.7 | -0.41 | -0.0371 | -4.1 | -4.3 | -13.8
COC(=O)CSc1nc(NC(C)=O)nc(C)c1Br | -0.6 | -0.02 | 0.582 | -1.8 | -3.3 | 5.8
CCCc1cc(=O)[nH]c(SCc2cccnc2)n1 | -1.2 | 0.06 | 0.447 | nt | nt | -10.8
CC(=O)N1CC=CC1(C)C(=O)O (stereo unspecified) | 0.4 | nt | 1.14 | nt | nt | nt
CCCCCCn1c2c(c(=N)c3c1CCC3)CCC2 | -1.4 | -0.39 | -1.51 | nt | nt | -10.3
Cc1nc2sc(C(c3ccccc3)N3CCC(O)CC3)c(O)n2n1 (stereo unspecified) | -2.1 | 0.05 | 0.0174 | -1.1 | -17.1 | 8.7
C=CCn1c(SCC(=O)Nc2cc3oc4ccccc4c3cc2OC)nnc1-c1cnccn1 | -4.1 | -1.83 | -4.19* | 12.6 | 10.8 | 2.8
Cc1cc(NC(=O)C(C)Oc2ccc(Cl)cc2Cl)n(-c2ccccc2)n1 (stereo unspecified) | -3.4 | -0.04 | -3.51* | 8.4 | -8.3 | -0.9
CCn1c(SCc2nc3ccccc3[nH]2)nnc1-c1ccc(OC)cc1 | -1.8 | 0.76 | 0.0293 | -2.0 | -11.5 | -0.3
Cc1nn(Cc2ccc([N+](=O)[O-])cc2)c(=O)n1-c1ccccc1 | -2.6 | 0.88 | -1.34 | nt | nt | nt
CC(C)Sc1nnc([C@H](Cc2c[nH]c3ccccc23)NC(=O)OC(C)(C)C)o1 | -2.3 | -1.97 | -4.11* | 0.4 | -2.9 | 2.4
CC1CCN(CCCCOc2cccc(Br)c2)CC1 | -3.2 | nt | nt | nt | nt | nt
Cc1cc(C(=O)OCC(=O)Nc2ccc(F)cc2)c(C)o1 | 3.0 | 0.13 | 0.136 | 0.7 | 6.3 | 4.2
COc1cc(C)c(Cl)cc1S(=O)(=O)NCc1ccncc1 | -1.9 | nt | 1.15 | -8.6 | 83.9* | 5.5
COc1ccc(CCNC(=O)CSc2nnc(-c3ccccc3)c3ccccc23)cc1OC | -4.0 | nt | nt | 2.0 | 2.2 | nt
CCOc1ccccc1CN(CCc1ccc2c(c1)OCO2)Cc1ccccn1 | -4.9 | 0.83 | -4.33* | 18.6 | -5.1 | -9.6
COc1ccc(-n2c(-c3ccc(F)cc3)cnc2SCC(=O)NCc2ccco2)cc1 | -3.8 | -2.32 | -5.75* | -6.7 | -2.1 | 1.6
Cc1ccc(NCc2nnc(SCC(=O)Nc3ncc(C)s3)n2CC2CCCO2)c(C)c1 (stereo unspecified) | -3.7 | 0.65 | -4.51* | -3.6 | 10.9 | 6.1

Screening data from PubChem BioAssay.
